Measured values reported in PubChem BioAssay AID1159580 (chemical genetic matrix, 2015).
The campaign covered roughly 5,500 compounds. About 2,000 (36%) were called active. Roughly 18% stayed inconclusive and do not appear here. The list shows a part of the results. A number with no mark means an inactive call. No stated cut-off is given here; in the data, active means normalized growth mostly below about 0.91 (no sharp cut-off); inconclusive means no clear call, values can overlap the other calls; inactive means mostly above about 0.92.

Assay: chemical genetic growth profiling, strain panel (AID 1159580);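 further: tested at 20 µM; growth read once vehicle control cultures reached saturation at 30 °C; 1 = growth at the plate median or of vehicle wells; lower values mean less growth of the strain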
Details: S. cerevisiae deletion strains, growth OD
[1] = locus YAL013W, strain DEP1, active compounds read low
[2] = locus YBR229C, strain ROT2, active compounds read low
[3] = locus YDL101C, strain DUN1, active compounds read low
[4] = locus YDR150W, strain NUM1, active compounds read low
[5] = locus YEL061C, strain CIN8, active compounds read low
[6] = locus YGR078C, strain PAC10, active compounds read low
[7] = locus YHR030C, strain SLT2, active compounds read low
[8] = locus YHR087W, strain rtc3, active compounds read low
[9] = locus YJR043C, strain POL32, active compounds read low
[10] = locus YJR075W, strain HOC1, active compounds read low
[11] = locus YLR039C, strain RIC1, active compounds read low
[12] = locus YLR058C, strain SHM2 (second series), active compounds read low
[13] = locus YLR085C, strain ARP6, active compounds read low
[14] = locus YLR262C, strain YPT6, active compounds read low
[15] = locus YML094W, strain GIM5, active compounds read low
[16] = locus YMR219W, strain ESC1, active compounds read low
[17] = locus YMR263W, strain SAP30, active compounds read low
[18] = locus YNL128W, strain TEP1, active compounds read low
[19] = locus YNL153C, strain GIM3, active compounds read low
[20] = locus YNL298W, strain CLA4 (second series), active compounds read low
[21] = locus YNL322C, strain KRE1, active compounds read low
[22] = locus YNR030W, strain Alg12, active compounds read low
[23] = locus YPL055C, strain LGE1, active compounds read low
[24] = locus YPL241C, strain CIN2, active compounds read low
[25] = locus YPR135W, strain CTF4, active compounds read low

Clc1ccc(Sc2ncnc3ccsc23)cc1
normalized growth [1]: 0.919 (active) | normalized growth [2]: 0.893 (active) | normalized growth [3]: 0.959 | normalized growth [4]: 0.911 | normalized growth [5]: 0.81 (active) | normalized growth [6]: 0.885 (active) | normalized growth [7]: 0.502 (active) | normalized growth [8]: 0.809 (active) | normalized growth [9]: 0.866 (active) | normalized growth [10]: 0.768 (active) | normalized growth (locus YKL190W, strain CNB1, active compounds read low): 0.863 (active) | normalized growth [11]: 0.941 | normalized growth [12]: 0.877 (active) | normalized growth [13]: 0.352 (active) | normalized growth [14]: 1.1 | normalized growth [15]: 0.814 (active) | normalized growth [16]: 0.885 (active) | normalized growth [17]: 0.94 | normalized growth [18]: 0.934 | normalized growth [19]: 0.924 (active) | normalized growth [20]: 0.777 (active) | normalized growth [21]: 0.922 (active) | normalized growth [22]: 0.705 (active) | normalized growth (locus YOL006C, strain TOP1, active compounds read low): 0.516 (active) | normalized growth [23]: 0.682 (active) | normalized growth [24]: 0.66 (active) | normalized growth [25]: 0.451 (active)

Clc1ccc(SCc2ccsc2-c2ncns2)cc1
normalized growth (locus YAR019C, strain CDC15, active compounds read low): 0.98 | normalized growth (locus YBL105C, strain PKC1, active compounds read low): 0.968 | normalized growth (locus YBR135W, strain CKS1, active compounds read low): 0.967 | normalized growth (locus YBR136W, strain MEC1, active compounds read low): 0.968 | normalized growth (locus YBR160W, strain CDC28, active compounds read low): 0.975 | normalized growth (locus YDL017W, strain CDC7, active compounds read low): 0.97 | normalized growth (locus YDL028C, strain MPS1, active compounds read low): 0.971 | normalized growth [3]: 0.954 | normalized growth (locus YDL108W, strain KIN28, active compounds read low): 0.967 | normalized growth (locus YDL132W, strain cdc53, active compounds read low): 0.968 | normalized growth (locus YDL214C, strain PRR2, active compounds read low): 0.965 | normalized growth (locus YDR052C, strain DBF4, active compounds read low): 0.976 | normalized growth (locus YDR054C, strain cdc34, active compounds read low): 0.964 | normalized growth (locus YDR226W, strain ADK1, active compounds read low): 0.968 | normalized growth (locus YDR477W, strain SNF1, active compounds read low): 0.951 | normalized growth (locus YER123W, strain YCK3, active compounds read low): 0.897 | normalized growth (locus YER133W, strain GLC7, active compounds read low): 0.961 | normalized growth (locus YFL009W, strain cdc4, active compounds read low): 0.964 | normalized growth (locus YFL029C, strain CAK1, active compounds read low): 0.969 | normalized growth (locus YFR003C, strain YPI1, active compounds read low): 0.967 | normalized growth (locus YFR019W, strain FAB1, active compounds read low): 0.906 | normalized growth (locus YFR028C, strain CDC14, active compounds read low): 0.96 | normalized growth (locus YGR040W, strain KSS1, active compounds read low): 0.946 | normalized growth (locus YGR052W, strain FMP48, active compounds read low): 1.04 | normalized growth (locus YGR092W, strain DBF2, active compounds read low): 0.914 | normalized growth [7]: 0.933 | normalized growth (locus YHR079C, strain IRE1, active compounds read low): 0.958 | normalized growth (locus YHR082C, strain KSP1, active compounds read low): 1 | normalized growth (locus YHR205W, strain SCH9, active compounds read low): 0.923 | normalized growth (locus YIL147C, strain SLN1, active compounds read low): 0.973 | normalized growth (locus YJL095W, strain BCK1, active compounds read low): 0.972 | normalized growth (locus YJL128C, strain PBS2, active compounds read low): 0.961 | normalized growth (locus YJL157C, strain FAR1, active compounds read low): 0.963 | normalized growth (locus YJR016C, strain ILV3, active compounds read low): 0.977 | normalized growth (locus YJR066W, strain TOR1 (second series), active compounds read low): 0.933 | normalized growth (locus YJR066W, strain TOR1, active compounds read low): 0.955 | normalized growth (locus YKL048C, strain ELM1, active compounds read low): 0.971 | normalized growth (locus YKL067W, strain YNK1, active compounds read low): 0.972 | normalized growth (locus YKL101W, strain HSL1, active compounds read low): 0.976 | normalized growth (locus YKL193C, strain SDS22, active compounds read low): 0.969 | normalized growth (locus YKL203C, strain TOR2, active compounds read low): 0.992 | normalized growth (locus YLR113W, strain HOG1, active compounds read low): 0.923 | normalized growth (locus YLR133W, strain CKI1, active compounds read low): 0.973 | normalized growth (locus YLR403W, strain SFP1, active compounds read low): 0.927 | normalized growth (locus YML070W, strain DAK1, active compounds read low): 0.963 | normalized growth (locus YMR001C, strain CDC5, active compounds read low): 0.968 | normalized growth (locus YMR205C, strain PFK2 (second series), active compounds read low): 0.955 | normalized growth (locus YMR277W, strain FCP1, active compounds read low): 0.973 | normalized growth (locus YNL006W, strain LST8, active compounds read low): 0.969 | normalized growth (locus YNL020C, strain ARK1, active compounds read low): 0.975 | normalized growth (locus YNL161W, strain CBK1, active compounds read low): 0.972 | normalized growth (locus YNL183C, strain NPR1, active compounds read low): 0.947 | normalized growth (locus YNL207W, strain RIO2, active compounds read low): 0.981 | normalized growth (locus YNL222W, strain SSU72, active compounds read low): 0.977 | normalized growth (locus YNL307C, strain MCK1 (second series), active compounds read low): 0.948 | normalized growth (locus YOL078W, strain AVO1, active compounds read low): 0.975 | normalized growth (locus YOL136C, strain PFK27, active compounds read low): 0.966 | normalized growth (locus YOR061W, strain CKA2, active compounds read low): 0.947 | normalized growth (locus YOR119C, strain RIO1, active compounds read low): 0.958 | normalized growth (locus YOR231W, strain MKK1, active compounds read low): 0.964 | normalized growth (locus YOR329C, strain SCD5, active compounds read low): 0.975 | normalized growth (locus YPL031C, strain PHO85, active compounds read low): 0.947 | normalized growth (locus YPL153C, strain RAD53, active compounds read low): 0.958 | normalized growth (locus YPL204W, strain HRR25, active compounds read low): 0.934 | normalized growth (locus YPL209C, strain IPL1, active compounds read low): 0.972 | normalized growth (locus YPL256C, strain CLN2, active compounds read low): 0.916 | normalized growth (locus YPR025C, strain CCL1, active compounds read low): 0.968 | normalized growth (locus YPR106W, strain ISR1, active compounds read low): 0.977 | normalized growth (locus YPR111W, strain DBF20, active compounds read low): 0.971 | normalized growth (strain NNK1, active compounds read low): 0.974 | normalized growth (strain TSCII, active compounds read low): 0.968

O=c1[nH]cnc2ccsc12
normalized growth [1]: 1.01 | normalized growth [2]: 1.02 | normalized growth (locus YCL061C, strain MRC1, active compounds read low): 0.998 | normalized growth [3]: 1 | normalized growth [4]: 1.03 | normalized growth [5]: 1.02 | normalized growth [6]: 0.998 | normalized growth [7]: 1.05 | normalized growth [8]: 1 | normalized growth [9]: 0.996 | normalized growth [10]: 1.03 | normalized growth [11]: 0.985 | normalized growth [12]: 1.03 | normalized growth [13]: 1.04 | normalized growth [14]: 0.982 | normalized growth [15]: 1.03 | normalized growth [16]: 1.01 | normalized growth [17]: 1.04 | normalized growth [18]: 1.02 | normalized growth [19]: 1.02 | normalized growth [20]: 1.01 | normalized growth [21]: 0.993 | normalized growth [22]: 1.01 | normalized growth [23]: 1.09 | normalized growth [24]: 1.02 | normalized growth [25]: 1.34
